Assay outcomes deposited in PubChem BioAssay by National Center for Advancing Translational Sciences (NCATS).
Pf growth 48h: Primary qHTS for delayed death inhibitors of the malarial parasite plastid, 48 hour incubation. Potency, µM (highest dose often 28.7 µM), inactives show top-dose activity change, negative = inhibition, hits mostly inhibitors. hit rate 5.9% among 310,000. P. falciparum luciferase growth in erythrocytes, 48 h; further: on the % scale 0 is the no-effect control and ±100 the full control effect
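Cell-based growth assay: transgenic P. falciparum expressing firefly luciferase, cultured in red cells within RPMI 1640 containing 0.5% w/v Albumax, 24 mM bicarbonate and gentamycin. A drop in luciferase activity indicates inhibition.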
Sm TGR inh: qHTS Assay for the Inhibitors of Schistosoma Mansoni Peroxiredoxins; Schistosoma mansoni thioredoxin glutathione reductase (TGR), Q962Y6; purified TGR, DTNB reduction, TNB absorbance 405 nm; Potency, µM (highest dose often 114 µM), inactives show at the top dose activity change, negative = inhibition, actives largely listed as inhibitors; AID 485364, 2010; hit rate 3% among 360,000; further: on the % scale 0 is the no-effect control and ±100 the full control effect; nearly all actives have a fitted effect of over 60% in size
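First, TGR (20 nM dispensed) and NADPH were mixed with compound. Second, a 15 min room-temperature incubation followed. Third, further NADPH and then DTNB were added to start the reaction. Finally, TNB absorbance was monitored kinetically.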
Pf growth 96h: Primary qHTS for delayed death inhibitors of the malarial parasite plastid, 96 hour incubation. P. falciparum luciferase reporter growth, 96 h. Potency, µM (top dose mostly 28.7 µM), inactives show at the highest dose activity change, negative = inhibition, most hits filed as inhibitors. hit rate 6.9% among 320,000; further: on the % scale 0 is the no-effect control and ±100 the full control effect
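Luminescence readout: decreased luciferase signal marks inhibited growth of reporter-expressing P. falciparum in infected red cells (2% hematocrit, 0.05% parasitemia final), exposed to compound two generations (96 h, 37 C, 5% CO2).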
AMA1-RON2 inh: qHTS for Inhibitors of AMA1-RON; Towards Development of Antimalarial Drug Lead: Primary Screen; Plasmodium falciparum AMA1 (3D7) - RON2 peptide interaction; AlphaScreen AMA1-biotinylated RON2 peptide binding; Potency, µM (titrated, usually from 58.2 µM), without a hit: at the highest dose activity change, negative = inhibition, usual class: inhibitors; hit rate 0.2% among 360,000; AID 720542, 2013;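 further: 0% = vehicle wells and -100% = peptide control; nearly all actives have a fitted effect of over 45% in size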
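AMA1 (3D7) with his tag at 25 nM final met compounds first, then biotinylated RON2 peptide at 25 nM; detection used donor plus acceptor beads, 10 µg/mL apiece, read by AlphaScreen after 30 min at room temperature.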
NS1 function inh: qHTS Assay for Inhibitors of Influenza NS1 Protein Function; Potency, µM (doses to about 46.1 µM), without a hit: at the top dose activity, positive = more growth; hit rate 0.4% among 270,000; AID 2326, 2010; calls by dose curve; further: actives are rising curves; nearly all actives have a fitted effect of over 50% in size
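In this qHTS, NS1 from influenza A is expressed in budding yeast, where it slows growth. Cells are switched from glucose to 2% galactose medium (pH 6.0, -URA), treated with compound, and growth recovery is read at OD600.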
Starred values were filed as active, the others as inactive; ? = inconclusive; . = no result shown. Hits are enriched below; roughly 11% of the tested compounds scored in any of these assays. Unless noted, the call rests on the fitted dose curve; in most records, active means well fitted curve in the direction sought with a large enough effect; inconclusive means small, poorly fitted or top-dose-only effect, or another doubt; inactive means no such curve, though single readings can be large; an effect the other way counts as inactive or inconclusive. Potency means the concentration at half of the fitted maximal effect.

SMILES	Pf growth 48h	Sm TGR inh	Pf growth 96h	AMA1-RON2 inh	NS1 function inh
CCn1c2ccccc2c2nnc(SCC(=O)Nc3c(C)n(C)n(-c4ccccc4)c3=O)nc21	?	12.2%	11.7µM*	-5.7%	-5.0%
COc1ccc(C(=O)/C=C2/c3ccccc3CC(C)(C)N2C)cc1OC	-4.3%	-22.4%	11.7µM*	1.6%	5.6%
COc1ccc(-c2csc(NC(=S)NC(=O)c3cccs3)n2)cc1Br	-0.5%	-27.0%	-7.5%	41.8%	7.0%
COCC(=O)N1CCC(Oc2ccc(C(=O)NC3Cc4ccccc4C3)cc2)CC1	17.5%	-24.4%	10.4µM*	6.6%	-14.3%
C/C(=N\NC(=O)C1(C)CC1(Br)Br)c1ccc(NC(=O)C2CCC2)cc1 (stereo not given)	?	-0.1%	5.22µM*	36.2%	9.2%
COc1ccccc1-c1noc(-c2ccc(NC3CCCC3)c([N+](=O)[O-])c2)n1	.	-31.9%	.	.	.
Cc1ccc(NC(=O)COC(=O)Cc2cccs2)cc1S(=O)(=O)N1CCOCC1	-16.0%	?	-16.0%	7.1%	0.3%
O=C(O)CNC(=O)/C(=C/c1ccco1)NC(=O)/C=C/c1ccccc1	-17.5%	-21.3%	39.1%	1.3%	18.3%
O=C(CC1(O)C(=O)Nc2ccccc21)c1cccc(-n2cccc2)c1 (stereo not given)	11.2%	-7.7%	31.2%	-3.2%	4.5%
Cc1nc(C)c(-c2ccc(SCC(=O)Nc3cccc(Cl)c3)nn2)s1	-6.8%	-1.1%	13.1µM*	-2.0%	-3.5%
Cc1ccc2[nH]c(=O)c(CN(Cc3cccnc3)C(=S)NCCCN(C)C)cc2c1	14.7µM*	?	5.6%	17.3%	2.5%
Cc1cc(OCC(O)CN2CCc3ccccc3C2)ccc1Cl (stereo not given)	27.0%	-20.9%	-29.6%	2.1%	-1.0%
Cc1ccc(NC(=O)c2ccccc2SCC(=O)N2CCCC2)cc1S(=O)(=O)N(C)C	?	-14.3%	6.57µM*	93.5%	-1.7%
CCNC(=O)C1(C)CCCN(C(=O)c2csc3ccccc23)C1 (stereo not given)	.	.	.	2.9%	.
CCOCc1c(C(=O)Nc2ccc3nc(N4CCOCC4)sc3c2)oc2ccccc12	14.7µM*	-1.3%	?	-3.1%	.
Cc1ccc(-n2ncc3c(N4CCN(C)CC4)ncnc32)cc1C	.	7.7%	.	.	.
Oc1oc(C=Nc2ccc(F)cc2F)c2ccccc12	0.0%	50.1µM*	39.5%	-1.5%	3.6%
Cc1ccc2c(c1)N(CC(=O)NCCCN1CCOCC1)C(=O)C(C(C)C)O2 (stereo not given)	0.0%	-2.3%	23.9%	-4.0%	.
Oc1cccc(/C=N/NC(=S)Nc2cccnc2)c1O	0.0828µM*	-9.9%	?	-46.1%	?
COc1ccccc1/C=C1\C(=O)NC(=S)N(c2ccccc2)C1=O	3.1%	8.91µM*	16.9%	4.3%	7.7%
COc1ccc(N(C(=O)CNC(=O)c2cccs2)C(C(=O)NCC2CCCO2)c2ccccc2)c(OC)c1 (stereo not given)	?	7.2%	-19.2%	29.6%	-10.6%
CCc1cccc(NC(=O)Cn2nc(-c3ccc(OC)cc3)ccc2=O)c1	.	-0.3%	.	.	.
Cc1ccc(CCNC(=O)C2CCC(CNc3c(N4CCCC4)c(=O)c3=O)CC2)cc1 (stereo not given)	.	?	?	24.3%	-1.7%
Cn1cccc1CC(=O)N/N=C\c1cccs1	-16.6%	-4.3%	?	0.0%	27.1%
COc1ccc(S(=O)(=O)Nc2nc3ccccc3nc2Nc2cccc(C(=O)O)c2)cc1	5.9%	-1.6%	-16.8%	12.9%	-8.8%
O=C(c1nc2ccc(Cl)cn2c1CN1CCCC1)N1CCc2ccccc2C1	?	39.8µM*	?	-4.7%	4.7%
COc1ccccc1C(=O)NCCC(=O)Nc1ccc(S(=O)(=O)N2C(C)CCCC2C)cc1 (stereo not given)	14.7µM*	-6.8%	?	-6.8%	.
O=C(CSc1nc2ccccc2c(=O)n1CC1CCCCC1)N1CCOCC1	9.28µM*	-13.6%	13.1µM*	-1.0%	-56.8%
Cc1nccn1CC(O)COc1ccccc1 (stereo not given)	23.7%	-4.1%	?	1.9%	-0.7%
COc1ccc(-c2ccc([C@H]3[C@H]4C=CC[C@@H](C)[C@@H]4C(=O)N3Cc3ccccc3)c(F)c2)cc1OC	?	-18.6%	?	-8.2%	15.0%
